Measured values as given in PubChem BioAssay AID2013 (Sanford-Burnham Center for Chemical Genomics, 2009).
About 370 (0.13%) of roughly 290,000 compounds were called active. The entries come from a sample that favours actives as a whole. Entries with a potency or affinity are not part of this list. Values without a mark were called inactive.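 How the source made its calls: active means spots per cell inhibited over 60%, with over 100 cells counted and total cytoplasm intensity under 500,000; inconclusive means wells with under 100 cells, flagged as likely toxic; inactive means the rest.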

Target: G-protein coupled receptor 55 (Homo sapiens) (UniProt Q9Y2T6)
Sequence (Q9Y2T6 whole entry, looked up): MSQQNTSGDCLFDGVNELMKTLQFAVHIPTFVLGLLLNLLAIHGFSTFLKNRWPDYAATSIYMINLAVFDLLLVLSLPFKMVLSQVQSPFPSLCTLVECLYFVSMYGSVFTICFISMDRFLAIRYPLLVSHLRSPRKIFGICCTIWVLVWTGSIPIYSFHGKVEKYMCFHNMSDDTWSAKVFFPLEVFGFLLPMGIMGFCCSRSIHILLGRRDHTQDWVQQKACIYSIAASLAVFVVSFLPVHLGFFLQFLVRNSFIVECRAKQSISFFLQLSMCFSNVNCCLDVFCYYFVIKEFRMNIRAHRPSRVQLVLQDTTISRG
Assay: inhibition of LPI-stimulated GPR55 beta-arrestin translocation – imaging, U2OS, beta-arrestin-GFP, LPI agonist, primary screen (AID 2013);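 further: U2OS cells stably carrying GPR55 and arrestin-GFP stimulated by 5 µM LPI near EC80; imaged beta-arrestin-GFP aggregate spots per cell after agonist stimulation; plate controls were LPI-stimulated DMSO wells for no effect and DMSO wells without LPI for full effect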
Conditions: LPI antagonism, at 10 µM, stronger effect = higher value

Compound	inhibition
Clc1cccc(-c2cc3nc4c(c(N5CCOCC5)n3n2)CCCC4)c1	-8.9%
Cn1cc([C@@H]2C[C@H]3CN(C4CCCC4)C(=O)[C@]34CCCN24)c(-c2ccccc2)n1	-0.1%
COc1cc(/C=C/C(=O)OCN2C(=O)c3ccccc3C2=O)ccc1OC(F)F	0.4%
O=S(=O)(Nc1ccc(Cc2ccncc2)cc1)c1ccc(Br)cc1	2.9%
Cc1c([C@H]2[C@@H](CC#N)C2(C)C)c2ccccc2n1C	-0.3%
COc1ccccc1Nc1nc(N)nc(-c2cc3ccccc3o2)n1	8.7%
O=C(CC12CC3CC(CC(C3)C1)C2)NCc1ccco1	11.3%
Cc1ccc(N/N=C(\C#N)C(=N)N2CCOCC2)cc1	86.4% (active)
Oc1ccc(-c2n[nH]c(C(F)(F)F)c2-c2ccccc2)c(O)c1	20.9%
COc1ccc(/C=C/c2nc3ccccc3n2C)cc1	-8.1%
CCOC(=O)C1=NN(N=O)C2(CC(=O)N(c3cc(C)cc(C)c3)C2=O)C1 (stereo not given)	8.8%
COc1ccc(Cl)cc1S(=O)(=O)n1ccnc1	4.2%
CCOC(=O)c1c(N)sc(C(O)(C(F)(F)F)C(F)(F)F)c1-c1ccc(Cl)cc1	5.7%
Cc1ccc(Cn2c(=N)n(CC(=O)c3ccc([N+](=O)[O-])cc3)c3ccccc32)cc1	44.2%
CCOc1ccccc1C1c2[nH]c3ccccc3c2C[C@H]2C(=O)N(C3CCN(Cc4ccccc4)CC3)CC(=O)N12 (stereo not given in full)	-0.7%
Cc1cccc(OCC(=O)N2CCOCC2)c1	15.3%
CCN(Cc1ccccc1)C(=O)CCCOc1ccccc1	-2%
CCN(c1ccccc1)S(=O)(=O)c1ccc(Cl)nc1	-13.7%
O=C(N1CCOCC1)C1(c2ccc(Cl)cc2)CCCC1	44.4%
S=C1Cc2ccccc2N1	-4.5%

Compound	inhibition
O=C(N/C=C/c1ccc(Cl)cc1)NCc1ccc(Cl)cc1	9%
C/C(=N\Nc1nc2ccccc2s1)c1ccc2c(c1)OCO2	11.7%
O=C(O)c1ccc(/C=N/NC(=O)c2cc(-c3ccc4c5c(cccc35)CC4)n[nH]2)cc1	4%
CC(C)NC(=O)CN(CCc1ccccc1)S(C)(=O)=O	18.2%
CCCCOc1ccc(-c2nnn(CC(=O)NCCc3c[nH]c4ccccc34)n2)cc1	4%
CC(C)=CC(=O)OCc1csc(CC(=O)Nc2ccccc2C)n1	8.4%
CC(C)c1nc(N2CCN(C(=O)c3ccco3)CC2)c2c3c(sc2n1)CCCC3	98.6%
CC(C)(C)c1ccc(S(=O)(=O)Nc2ccc(Cc3ccncc3)cc2)cc1	80.2% (active)
Cc1[nH]c(C)c(S(=O)(=O)N2CCCCC2)c1C(=O)N1CCCCC1	29.6%
CCCNC(=O)NC(=O)CSc1nncs1	1.8%
O=c1[nH]ncn1-c1ccccc1	0.1%
CCOC(=O)/C(C#N)=C\c1cccnc1	0.9%
Cc1c(N=Cc2c(O)n(C)c(=O)c3ccccc23)c(=O)n(-c2ccccc2)n1C	1.5%
COc1cc(S(=O)(=O)N2CCC(C(N)=O)CC2)c(C)cc1C	-8.6%
O=S1(=O)CC=C(CSC(=S)NC2CCS(=O)(=O)C2)C1 (stereo not given)	71.8% (active)
COc1cc2nc(SCC(N)=O)n(CCC3=CCCCC3)c(=O)c2cc1OC	-6.5%
COC(=O)c1[nH]c2ccccc2c1NC(=O)c1ccccc1[N+](=O)[O-]	12.4%
O=C(CSc1nc2ccccc2[nH]1)N=Nc1c(O)[nH]c2ccccc12	-8.4%
Cc1cc(/C=N/Nc2ccc([N+](=O)[O-])cn2)c(C)n1-c1ccccc1	13.4%
Cc1ccc2cccc(Oc3ncnc4scc(-c5ccccc5)c34)c2n1	77.9% (active)

Compound	inhibition
N#CCSc1ccsc1C(=O)Nc1ccc(F)cc1	2.6%
COc1ccccc1NS(=O)(=O)c1cccc(NC(=S)NCCN2CCOCC2)c1	0.8%
COc1ccc(/C=C(\C#N)C(=O)NC(C)c2ccccc2)cc1O (stereo not given)	4.5%
COCCn1nnnc1CN1C2CCCC1CC(NC(C)=O)C2 (stereo not given)	0.2%
O=C1CC(SC(=Nc2ccccc2)Nc2ccccc2)C(=O)N1c1ccc(Cl)c(Cl)c1 (stereo not given)	72.2% (active)
Cc1ccccc1NC(=O)CSC(N)=O	1.9%
OCC[C@@H]1C[C@H](O)[C@@H](O)[C@]2(Cc3ccccc3O2)O1	-2.3%
CC(C(=O)Nc1cccnc1)n1cc([N+](=O)[O-])cn1 (stereo not given)	9.4%
COc1ccc(NC(=O)CCNS(=O)(=O)c2ccc(C)c(C)c2)cc1OC	0.7%
CC(=O)Nc1ccc(Nc2nc(C(F)(F)F)nc3c2nnn3Cc2ccccc2Cl)cc1	-4.9%
Nc1nc(C23CC4CC(CC(C4)C2)C3)cs1	24.8%
Cc1ccc(Nc2cc(C)nc(NCc3ccccc3)n2)cc1	26.1%
CCOC(=O)C(=O)c1cn(C2OCC(OC(C)=O)C(OC(C)=O)C2OC(C)=O)c2ccccc12 (stereo not given)	6.8%
Cc1ccc(-c2ccccc2[C@@H]2C[C@H]3CN(C)C(=O)[C@]34CCCN24)o1	-2.8%
COc1ccc(OC)c(-c2csc(NC(=O)c3ccc(OCC4CCCO4)cc3)n2)c1 (stereo not given)	-3%
Cc1ccc(NS(=O)(=O)c2cccc(C(=O)O)c2)cc1S(=O)(=O)N1CCCCC1	5.9%
Cc1ccsc1C(=O)N(c1nc2ccccc2s1)c1c(C)cccc1C	9.7%
O=C(Cn1c(=O)c2cccn2c2cccnc21)N1CCN(c2ccc(Cl)cc2)CC1	-2.4%
CCCCS(=O)(=O)Nc1ccc(Cc2ccncc2)cc1	14.3%
Cc1c(NC(=O)CN2C(=O)NC(CCc3ccccc3)C2=O)c(=O)n(-c2ccccc2)n1C (stereo not given)	13.9%
